# Hits are enriched below; roughly 6% of the tested compounds scored in any of these assays.
# Tau FP inhib = tau fibrillization inhibition (FP) | P10636 | AID 1468 | 0.39% of 280,000 active | K18 P301L tau heparin fibrillization, Alexa594 FP, 6 h | Potency, µM (highest dose often 57.7 µM), usual class: inhibitors; further: nearly all actives have a fitted effect of over 55% in size
#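 Compound effects on tau fibrillization are measured by Alexa 594 fluorescence polarization (ex 555, em 632 nm). K18 P301L tau is used at 15 uM with 0.24 uM labeled tracer, and 20 uM heparin induces aggregation over 6 hr at 37 C.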
# VDR inh = vitamin D3 receptor (human) inhibition; Potency, µM, actives largely listed as inhibitors; P11473; VDR-SRC2-3 peptide fluorescence polarization, 2 h; 0.93% of 400,000 active
#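 Compounds are added to VDR with labelled SRC2-3 coactivator peptide and held 2 h at room temperature. Inhibition of the VDR–peptide interaction is then read as a change in fluorescence polarization.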
# Tau fluor counter = counter-screen for tau fibril formation inhibitors | tau K18 P301L Alexa594 fluorescence, heparin fibrillization | Potency, µM (titrated, usually from 57.7 µM) | 0.93% of 280,000 active | AID 1463; further: nearly all actives have a fitted effect of over 55% in size
#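 Human K18 P301L tau (15 uM unlabeled plus 0.24 uM Alexa 594-labeled, final) in 100 mM sodium acetate pH 7 was mixed with compound and 20 uM heparin and incubated 6 hr at 37 C.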
# Tau ThT inhib = tau fibrillization inhibition (ThT binding); AID 1460; 2.1% of 270,000 active; P10636; recombinant tau K18 P301L (four-repeat tau fragment), heparin-induced fibrillization, ThT fluorescence; Potency, µM (series often up to 57.4 µM), most hits filed as inhibitors; further: nearly all actives have a fitted effect of over 55% in size
#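 Recombinant human tau K18 fragment […] carrying P301L, 15 uM unlabeled plus 0.24 uM Alexa 594-labeled, was fibrillized with 20 uM heparin in 100 mM sodium acetate pH 7 for 6 hr at 37 C; 30 uM ThT fluorescence read after 1 hr.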
# PLK1 PBD inh = blocks phosphopeptide binding to human PLK1 polo-box domain; P53350; Plk1 PBD binding of FITC phosphopeptide, fluorescence polarization; Potency, µM, hits mostly inhibitors; 2.8% of 360,000 active; further: series mostly up to about 57 µM; nearly all actives have a fitted effect of over 65% in size
# Target sequence (P53350 whole entry, looked up, the tested form may be a part): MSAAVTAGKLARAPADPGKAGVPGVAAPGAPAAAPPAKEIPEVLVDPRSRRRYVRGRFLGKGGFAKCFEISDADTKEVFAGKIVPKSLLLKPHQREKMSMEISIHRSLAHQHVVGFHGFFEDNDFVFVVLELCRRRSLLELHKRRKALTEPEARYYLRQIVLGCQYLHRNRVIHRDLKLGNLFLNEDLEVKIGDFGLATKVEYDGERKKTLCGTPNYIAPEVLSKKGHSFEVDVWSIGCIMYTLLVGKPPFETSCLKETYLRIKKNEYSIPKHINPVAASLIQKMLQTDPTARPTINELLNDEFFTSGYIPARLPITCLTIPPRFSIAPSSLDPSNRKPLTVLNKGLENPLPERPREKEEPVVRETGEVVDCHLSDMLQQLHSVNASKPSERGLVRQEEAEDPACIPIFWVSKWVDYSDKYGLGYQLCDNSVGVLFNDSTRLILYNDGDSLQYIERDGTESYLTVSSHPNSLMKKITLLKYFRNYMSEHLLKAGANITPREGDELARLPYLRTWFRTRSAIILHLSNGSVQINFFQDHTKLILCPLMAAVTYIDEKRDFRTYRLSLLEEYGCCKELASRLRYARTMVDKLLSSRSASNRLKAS
# Sfp PPTase inh = blocks B. subtilis Sfp PPTase activity. Biochemical Sfp PPTase activity, qHTS. AID 1490. 3.5% of 310,000 active. Q9F4F7. Potency, µM, most hits filed as inhibitors;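 further: the enzyme is Sfp with the accession as filed and its product quenches rhodamine fluorescence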
#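 Fluorescence-quenching assay with 15 nM Sfp, 5 uM rhodamine-CoA and 12.5 uM BHQ-2-labelled ybbR peptide in pH 7.6 Hepes/MgCl2 buffer. Enzyme was pre-incubated with compound for 15 min at room temperature. Rate was taken from the 30-min fluorescence change (525/598 nm).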
# A number is an active result; . = inactive; ? = inconclusive; / = no result given; [ ] = remark or other dose. The call rests on the fitted dose curve; in most records, active means well fitted curve in the direction sought with a large enough effect; inconclusive means small, poorly fitted or top-dose-only effect, or another doubt; inactive means no such curve, though single readings can be large; an effect the other way counts as inactive or inconclusive.
SMILES,Tau FP inhib,VDR inh,Tau fluor counter,Tau ThT inhib,PLK1 PBD inh,Sfp PPTase inh
CC1CC2OC2/C=C\C=C/C(=O)Cc2c(Cl)c(O)cc(O)c2C(=O)O1 (stereo not drawn),.,45µM,.,?,/,.
CC(C)OCCCNC(=O)c1c(N)n(Cc2cccs2)c2nc3ccccc3nc12,?,.,?,?,.,?
CC(=O)Nc1ccc(OCCF)cc1,.,.,.,.,.,.
CCn1c(O)c(/C=N/NC(=O)c2ccncc2)c(=O)n(CC)c1=S,.,.,.,.,.,79µM
c1cncc(C2Nc3cccc4cccc(c34)N2)c1,?,.,14µM[quencher],13µM,.,?
FC(F)OC(F)(F)C(F)Cl (stereo not drawn),/,.,/,/,/,.
COc1ccc2c(c1O)-c1cccc3c1C(C2)N(C)CC3 (stereo not drawn),?,/,.,?,/,/
CCOP(=O)(OCC)C(=Cc1cc(C(C)(C)C)c(O)c(C(C)(C)C)c1)P(=O)(OCC)OCC,/,?,/,/,/,.
CC(C)CNC(=O)c1c(N)n(Cc2ccc3c(c2)OCO3)c2nc3ccccc3nc12,?,.,?,?,.,.
C/C(=N\Nc1ccccc1)c1c(O)[nH]c(=O)[nH]c1=O,.,.,.,/,.,.
C=CCN1C(=O)NC(=O)/C(=C/c2c(CCN(C)C(=O)c3ccccc3)cc3c(c2OC)OCO3)C1=O,/,.,/,/,23.8µM,.
CSc1ccc(C(=O)C2CCCN(Cc3cc4ccccc4[nH]3)C2)cc1 (stereo not drawn),?,89.1µM,?,.,29.9µM,.
N#CC(C#N)=Cc1ccc(C=C(C#N)C#N)cc1,?,?,.,20µM,.,?
C/C(=N\NC(=O)c1ccccc1O)c1c(O)n(Cc2ccccc2)c(=O)[nH]c1=O,.,.,?,14.1µM,.,.
Cc1c(OC(=O)N(C)C)ccc2c1O/C(=C\c1ccco1)C2=O,/,.,/,/,.,79µM
COc1ccc(Cc2c(O)[nH]c(=S)[nH]c2=O)cc1,/,.,/,/,27µM,56µM
CCOC(=O)[C@]12Cc3cc4c(cc3[C@H]1N(Cc1ccccc1)C(=O)c1ccccc12)OCO4,/,.,/,/,.,/
COc1ccc(-c2oc3cc(OC)ccc3c(=O)c2O)cc1,?,.,.,.,/,.
CCCCN1C(=O)/C(=C/c2ccc(N3CCCCCC3)cc2)C(=O)NC1=S,.,/,.,?,/,.
COCCNC(=O)c1c(N)n(CCC(C)C)c2nc3ccccc3nc12,.,?,?,.,.,.
COc1cc2c(cc1OC)[C@@]13CCN4CC5=CCOC6CC(=O)N2C1[C@H]6[C@@H]5C[C@@H]43 (stereo partly drawn),.,.,.,.,/,.
COCCCNC(=O)c1c(NC(=O)c2ccco2)n(Cc2ccccc2)c2nc3ccccc3nc12,?,45µM,?,?,?,.
CCOc1cc(/C=N/NC(=O)c2cccs2)ccc1OC(=O)N1CCOCC1,.,.,.,?,.,.
COc1ccc(C(=O)CC2(CC(=O)c3ccc(OC)cc3)C(=O)N(C)C(=O)N(C)C2=O)cc1,.,.,.,.,.,.
Cn1cc(/C=C2\C(=O)NC(=O)N(c3ccccc3)C2=O)c2ccccc21,/,.,/,/,.,.
SMILES,Tau FP inhib,VDR inh,Tau fluor counter,Tau ThT inhib,PLK1 PBD inh,Sfp PPTase inh
Cc1cccc(N2C(=O)NC(=O)/C(=C\c3cccn3-c3ccc(Cl)cc3)C2=O)c1,.,.,.,?,0.53µM,50µM
Cc1ccc(/C=C2\C(=O)NC(=O)N(CCc3ccc(F)cc3)C2=O)o1,.,.,.,?,0.947µM,39.8µM
Nc1ccc2c3c(cccc13)-c1ccccc1-2,/,.,/,/,9.5µM,/
Cn1cc(C(=O)OCC(=O)Nc2ccccc2)c2ccccc21,/,.,/,/,.,/
CCCCCn1c(NC(=O)c2ccco2)c(C(=O)OCC)c2nc3ccccc3nc21,?,5µM,.,?,?,?
c1ccc(N2CCC3(CCNCC3)CC2)nc1,/,?,/,/,/,.
COC(=O)C1=CO[C@@H](C)[C@@H]2CN3CCc4c([nH]c5cc(OC)ccc45)[C@@H]3C[C@H]12,.,79.4µM,?,22.4µM,/,.
CCC(C)/C=C(C)/C=C/C1=CC2=C(Cl)C(=O)C(C)(OC(C)=O)C(=O)C2=CO1 (stereo not drawn),.,.,?,?,.,.
CCN(CC)C(=O)N[C@@H]1C=C2c3cccc4[nH]cc(c34)C[C@H]2N(C)C1,.,39.8µM,.,?,/,.

# Screening results: PubChem BioAssay, National Center for Advancing Translational Sciences (NCATS)
